Among all 48,000 compounds or so, about 13,000 (27%) showed an effect of 50% or more. Some of the results follow.

Here are results for 47 compounds from ChEMBL document CHEMBL3988442, “University of Dundee, Small-Polar-MMV Screening Library” (2021).

The test has as its system Wolbachia pipientis. Description: Anti-Wolbachia Cell-Based Screen. To be noted: 5 µM. It is filed as functional. Also on record: scale not given: in the data most compounds retested in dose-response had high values.
As to `CN(CCCNC(=O)c1cccc(OCC(N)=O)c1)CC(F)(F)F`, the “Percent Effect” value was found to be 0.5585%.
Next, `CCOCC1CCN(C(=O)C(c2c(F)cccc2F)N(C)C)CC1` (configuration not stated): -13.66%.
With `CC(=O)NCc1ccc(-c2ccccc2C(=O)O)cn1`, the “Percent Effect” value worked out at 125.9%.
In the case of `Cc1cnn(CC2CCCN2CC(=O)N(C)CCC#N)c1` (configuration not stated), the “Percent Effect” value is given as -15.64%.
For `CS(=O)(=O)c1ccc(OCCNCc2cccc(O)c2)cc1` the value was -6.003%; for `COc1cccc2c1OCC(C(=O)N1Cc3ccccc3C1)C2` (configuration not stated), -46.74%; for `CC(=O)NC1CCCN(Cc2ccc(-n3ccnc3)cc2)C1` (configuration not stated), 4.103%.
Next, `CCC(C)(NCc1cccc(NC(C)=O)c1)c1nc(C)cs1` (configuration not stated): -6.571%; `O[C@H]1CCN(CCCOc2ccccc2F)C[C@@]12CCCO2`: 90.29%.
Regarding `O=C(COCC(F)(F)C(F)F)N1CCC(c2ncc[nH]2)CC1`, the “Percent Effect” value came out at -1.399%.
Next, `O=S(=O)(Nc1cnc(N2CCCC2)nc1)c1ccc(C(F)(F)F)cc1`: 2.34%; `CC(=O)N1CC[C@@H]2CN(Cc3cccc(Cl)c3)S(=O)(=O)[C@@H]2CC1`: -7.404%.
Next, `CN1CC(C(=O)NCc2cccnc2-n2cccn2)CC1=O` (configuration not stated): 63.73%; `COC(=O)c1cccc(S(=O)(=O)Nc2ccc(Cl)c(C(N)=O)c2)c1`: -9.655%.
As to `O=C(NCc1ccco1)[C@@H]1CC[C@@H]2[C@@H](CCN2CC2CC2)O1.O=C(O)C(F)(F)F`, the “Percent Effect” value is -3.769%.
Next, `Cc1ccsc1C(=O)N1CCCc2c(c(=O)n(C)n2C)C1`: 9.7%.
Next, `Cc1cccc(=O)n1CCCNc1nc(N(C)C)nc2c1CCNC2`: 32.54%; `O=C(CCO)N1C[C@H]2CC[C@@H]1CN(C1Cc3ccccc3C1)C2`: 7.309%; `CNc1ccnc(N2CCCC(C(=O)c3ccccn3)C2)n1` (configuration not stated): -24.75%.
Next, `C=C(C)CNc1ccc(C(=O)N(CC)Cc2nccn2C)cn1`: -22.79%; `Cc1ccc(OCCN(C)Cc2nccn2C)c(C)c1`: 1.849%; `CCC1=N[C@@]2(CC[C@@H]3CN(S(=O)(=O)CC)C[C@@H]32)C(=O)N1CCOC`: -7.119%.
Consider `CCNc1ncc(C(=O)N[C@H]2CC[C@H](n3cnnc3)CC2)cn1`, for which the “Percent Effect” value was -5.329%.
For `Cc1cccc(CN2CCC3(CCCN(C(=O)c4ccoc4)C3)C2=O)n1.O=C(O)C(F)(F)F` (configuration not stated) the value was 1.474%; for `Cc1cc(N2CCOC(CN)C2)nc(-c2ccccc2)n1` (configuration not stated), 6.388%; for `COc1ccccc1OCCNS(=O)(=O)N1CCOCC1`, 86%.
Next, `O=C(c1cscn1)N1CCC2(CCN(Cc3nccs3)CC2)CC1`: -43.87%; `CCOc1ccc(CN2CCCC(c3cc4ncccc4[nH]3)C2)cc1` (configuration not stated): 111.1%.
For `COc1cc(C(=O)O)cc(I)c1OCC(=O)NCCc1ccccc1` the value was 109.3%; for `CN1CC2(CNCCN(C(=O)Nc3ccccc3)C2)CC1=O.O=C(O)C(F)(F)F` (configuration not stated), -22.36%.
As for `Cc1c(C(C)NC(=O)Nc2ccc(F)c(F)c2)cnn1C` (configuration not stated), the “Percent Effect” value is 0.41%.
For `CSc1ncccc1C(=O)N1CCC(c2nc3c(C)cccc3[nH]2)CC1` the value was -2.536%.
Next, `CC(C)OCCCNC(=O)CN(c1ccc(F)c(F)c1)S(C)(=O)=O`: 109.3%; `CN(C)[C@@H]1CN(Cc2ccccc2O)C[C@H]1c1cn(C)c2ccccc12.Cl`: 136.4%.
For `N#Cc1ccc(NCc2cccc(OCC3CCCO3)c2)nc1` (configuration not stated) the value was 63.12%; for `CC(C)N1CCC(c2ccnc3c(C(=O)N4CCCC4)ncn23)CC1`, -18.47%; for `COc1ccc2nc3n(c2c1)[C@@H](CNC(=O)c1cncnc1)COC3`, -25.15%.
As to `C[C@@H]1CN(C2(C(=O)N(C)C)Cc3ccccc3C2)C[C@H](C)O1`, the “Percent Effect” value was 1.411%.
On to `NC(=O)NC1(C(=O)N2CCc3c(Cl)cccc3C2)CCCCC1`, for which the “Percent Effect” value was -13.57%.
Next, `Cc1cc(C)n(CC2CN(CC(=O)NC3CCOCC3)CCO2)n1` (configuration not stated): 89.87%; `Cc1csc(C(C)(C)NCCCS(C)(=O)=O)n1`: -31.79%; `COc1cccc(-n2cc(CN(C)Cc3ccnc(C(C)C)n3)cn2)c1`: 92.54%.
For `CO[C@H]1CNC[C@@H]1NC(=O)c1cc(C)nc2ccc(C)cc12` the value was -4.766%.
On to `CCOCCCC(=O)Nc1cc(C(N)=O)ccc1N1CCCCC1`, for which the “Percent Effect” value is given as 2.668%.
For `Cc1cnn(C2CCCN(C(=O)c3cccc4c3OCO4)C2)c1` (configuration not stated) the value was 104.2%; for `CC(C)C(=O)Nc1cc(C(=O)NC2CC(C)(C)NC(C)(C)C2)nn1C`, -26.3%.
For `COCCN1CCO[C@@H]2CN(Cc3ccc(C)o3)C[C@@H]2C1.O=C(O)C(F)(F)F.O=C(O)C(F)(F)F` the value was 4.147%.
